From PubChem BioAssay (NCATS) come the findings set out here.

SMILES strings stand for the structures. Results filed as inconclusive are left out. Where a call stands in place of a potency, no number is given. The source made the active and inactive calls. The call rests on the fitted dose curve; in most records, active means well fitted inhibition curve with a large enough effect; inconclusive means small, poorly fitted or top-dose-only effect; inactive means no such curve, though single readings can be large or run the other way.

Experiment [1] concerns Zika virus NS2B-NS3 protease (unlinked complex). In words: Primary screen GU Rhodamine qHTS for Zika virus inhibitors: Unlinked NS2B-NS3 protease assay (AID 1347159). Further: nearly all actives have a fitted effect of over 60% in size. The gist of the method:
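Percent inhibition came from the 15-min rise in Rhodamine110 fluorescence (1.5 microM substrate, ~15% conversion), normalized to no-inhibitor and no-enzyme wells and Hill-fitted. Unlinked protease, 25 nM, pH 8.0 Tris buffer; compounds up to 114 microM, 15-min preincubation.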

Experiment [2] deals with Zika virus NS2B-NS3 protease (linked construct). Description: Primary screen NINDS Rhodamine qHTS for Zika virus inhibitors (AID 1347160). Further: nearly all actives have a fitted effect of over 55% in size. Put shortly:
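Rhodamine110-peptide cleavage (1.5 µM substrate) by 25 nM linked NS2B-NS3 enzyme at pH 8.0 (Tris, Tween 20), after 15 min RT preincubation with compounds; 15-min fluorescence change normalized to controls and Hill-fitted.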
In general terms: Quantitative high-throughput screening tests each substance at several concentrations.

For the compound `C=C(C)C1CCC(C)C12CC(O)C1(C)OC1C2OC(=O)C(N)CCC(=O)O` (stereo unspecified), the Potency result in experiment [1] and in experiment [2] was “inactive” in each case.
On to `Cc1ccc(S(=O)(=O)Cc2nc(-c3ccc(C(=O)NCc4cccnc4)cc3)oc2C)cc1`, for which the Potency entry in experiment [1] and in experiment [2] was “inactive” in each case.
Take `Cc1ccc(NC(=O)c2ccc(CN3CC[C@H](N(C)C)C3)c(C(F)(F)F)c2)cc1Nc1nccc(-c2cncnc2)n1`: the Potency result in experiment [1] and in experiment [2] was “inactive” throughout.
For the compound `O=C(CSc1nc2c(c(=O)n1-c1ccccc1)SCC2)Nc1ccc(-c2ccccc2)cn1`, the Potency entry in experiment [1] and in experiment [2] was “inactive” throughout.
Regarding `CNC(=S)NS(=O)(=O)c1cc(CCNC(=O)c2cc(Cl)ccc2OC)ccc1OC`, the Potency entry in experiment [1] and in experiment [2] was “inactive” throughout.
Regarding `O=C(O[C@H]1[C@@H]2C=CO[C@@H](O[C@@H]3O[C@H](CO)[C@@H](O)[C@H](O)[C@H]3O)[C@@H]2[C@@]2(CO)O[C@@H]12)c1ccccc1`, the Potency result in experiment [1] and in experiment [2] was “inactive” in each case.
As to `CC1=C(CO)C(=O)O[C@@H]([C@@H](C)[C@H]2CC[C@H]3[C@@H]4C[C@H]5O[C@]56[C@@H](O)C=CC(=O)[C@]6(C)[C@H]4CC[C@]23C)C1`, the Potency entry in experiment [1] and in experiment [2] was “inactive” in each case.
For `COc1ccc(CNC(=O)c2sc3nc(C)cc(C)c3c2N)cc1`, the Potency result in experiment [1] and in experiment [2] was “inactive” each time.
